# The full list was thinned out, with the strongest signals kept by preference.
# Experiments:
# Test in all cases: glycan array binding signal (z-score within array); higher = stronger binding
# Details in all cases: glycan notation: IUPAC condensed, linker removed
# [1] = molecular target: Fuc(a1-2)Gal(b1-3)GalNAc
# Procedure, shortened: (§1)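 The binding signal is a Z-score computed within each array and averaged over linkers. Arrays of the same protein sequence at different concentrations or buffers were also averaged together. Data originate from 3228 arrays in the Consortium for Functional Glycomics database, kept only where the protein sequence was available.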
# [2] = molecular target: Fuc(a1-2)Gal(b1-3)GlcNAc
# Procedure, shortened: as §1
# [3] = molecular target: Fuc(a1-2)Gal(b1-3)[Fuc(a1-4)]GlcNAc(b1-2)Man(a1-3)[Fuc(a1-2)Gal(b1-3)[Fuc(a1-4)]GlcNAc(b1-2)Man(a1-3)]Man(b1-4)GlcNAc(b1-4)GlcNAc
# Procedure, shortened: as §1
# [4] = molecular target: Fuc(a1-2)Gal(b1-3)[Fuc(a1-4)]GlcNAc(b1-3)[Fuc(a1-3)[Gal(b1-4)]GlcNAc(b1-6)]Gal(b1-4)Glc
# Procedure, shortened: as §1
# [5] = molecular target: Fuc(a1-2)Gal(b1-4)Glc
# Procedure, shortened: as §1
# [6] = molecular target: Fuc(a1-2)Gal(b1-4)[Fuc(a1-3)]GlcNAc(b1-3)[Neu5Ac(a2-6)Gal(b1-4)GlcNAc(b1-6)]Gal(b1-4)Glc
# Procedure, shortened: as §1
# [7] = molecular target: Fuc(a1-2)Gal6S(b1-4)Glc6S
# Procedure, shortened: as §1
# [8] = molecular target: Fuc(a1-2)[Gal(a1-3)]Gal(b1-3)GalNAc(b1-3)Gal(a1-4)Gal(b1-4)Glc
# Procedure, shortened: as §1
# [9] = molecular target: Fuc(a1-2)[Gal(a1-4)]Gal(b1-4)GlcNAc
# Procedure, shortened: as §1
# [10] = molecular target: Fuc(a1-2)[GalNAc(a1-3)]Gal(b1-3)GlcNAc
# Procedure, shortened: as §1
# [11] = molecular target: Fuc(a1-2)[GalNAc(a1-3)]Gal(b1-4)GlcNAc
# Procedure, shortened: as §1
# [12] = molecular target: Fuc(a1-2)[GalNAc(a1-3)]Gal(b1-4)GlcNAc(b1-2)Man
# Procedure, shortened: as §1
# [13] = molecular target: Fuc(a1-3)[Gal(b1-4)]GlcNAc(b1-6)GalNAc
# Procedure, shortened: as §1
# [14] = molecular target: Fuc(a1-3)[Gal(b1-4)]GlcNAc6S
# Procedure, shortened: as §1
# [15] = molecular target: Gal(a1-3)Gal(b1-4)GlcNAc(b1-3)GalNAc
# Procedure, shortened: as §1
# [16] = molecular target: Gal(a1-3)Gal(b1-4)[Fuc(a1-3)]GlcNAc(b1-2)Man(a1-3)[Gal(a1-3)Gal(b1-4)[Fuc(a1-3)]GlcNAc(b1-2)Man(a1-6)]Man(b1-4)GlcNAc(b1-4)GlcNAc
# Procedure, shortened: as §1
# [17] = molecular target: Gal(a1-4)Gal(b1-4)Glc
# Procedure, shortened: as §1
# [18] = molecular target: Gal(b1-3)GlcNAc(b1-3)Gal(b1-4)Glc
# Procedure, shortened: as §1
# [19] = molecular target: Gal(b1-3)GlcNAc(b1-3)Gal(b1-4)[Fuc(a1-3)]GlcNAc(b1-6)[Gal(b1-3)GlcNAc(b1-3)]Gal(b1-4)Glc
# Procedure, shortened: as §1
# [20] = molecular target: Gal(b1-3)[Neu5Ac(a2-6)]GlcNAc(b1-4)Gal(b1-4)Glc
# Procedure, shortened: as §1
# [21] = molecular target: Gal(b1-4)GlcNAc(a1-6)Gal(b1-4)GlcNAc
# Procedure, shortened: as §1
# [22] = molecular target: Gal(b1-4)GlcNAc(b1-2)[Gal(b1-4)GlcNAc(b1-4)]Man(a1-3)[Gal(b1-4)GlcNAc(b1-2)Man(a1-6)]Man(b1-4)GlcNAc(b1-4)GlcNAc
# Procedure, shortened: as §1
# [23] = molecular target: Gal(b1-4)GlcNAc(b1-3)Gal(b1-4)GlcNAc(b1-2)Man(a1-3)[Gal(b1-4)GlcNAc(b1-3)Gal(b1-4)GlcNAc(b1-2)Man(a1-6)]Man(b1-4)GlcNAc(b1-4)GlcNAc
# Procedure, shortened: as §1
# [24] = molecular target: Gal(b1-4)GlcNAc(b1-3)Gal(b1-4)GlcNAc(b1-3)Gal(b1-4)GlcNAc(b1-2)Man(a1-3)[Gal(b1-4)GlcNAc(b1-3)Gal(b1-4)GlcNAc(b1-3)Gal(b1-4)GlcNAc(b1-2)Man(a1-6)]Man(b1-4)GlcNAc(b1-4)GlcNAc
# Procedure, shortened: as §1
# [25] = molecular target: Gal(b1-4)GlcNAc(b1-3)Gal(b1-4)GlcNAc(b1-3)Gal(b1-4)GlcNAc(b1-2)[Gal(b1-4)GlcNAc(b1-3)Gal(b1-4)GlcNAc(b1-3)Gal(b1-4)GlcNAc(b1-6)]Man(a1-6)[Gal(b1-4)GlcNAc(b1-3)Gal(b1-4)GlcNAc(b1-3)Gal(b1-4)GlcNAc(b1-2)Man(a1-3)]Man(b1-4)GlcNAc(b1-4)[Fuc(a1-6)]GlcNAc
# Procedure, shortened: as §1
# [26] = molecular target: Gal(b1-4)GlcNAc(b1-3)Gal(b1-4)GlcNAc(b1-3)Gal(b1-4)GlcNAc(b1-3)Gal(b1-4)GlcNAc(b1-2)[Gal(b1-4)GlcNAc(b1-3)Gal(b1-4)GlcNAc(b1-3)Gal(b1-4)GlcNAc(b1-3)Gal(b1-4)GlcNAc(b1-6)]Man(a1-6)[Gal(b1-4)GlcNAc(b1-3)Gal(b1-4)GlcNAc(b1-3)Gal(b1-4)GlcNAc(b1-3)Gal(b1-4)GlcNAc(b1-2)Man(a1-3)]Man(b1-4)GlcNAc(b1-4)[Fuc(a1-6)]GlcNAc
# Procedure, shortened: as §1
# [27] = molecular target: Gal(b1-4)GlcNAc(b1-3)Gal(b1-4)GlcNAc(b1-3)Gal(b1-4)GlcNAc(b1-3)Gal(b1-4)GlcNAc(b1-3)Gal(b1-4)GlcNAc(b1-2)[Gal(b1-4)GlcNAc(b1-3)Gal(b1-4)GlcNAc(b1-3)Gal(b1-4)GlcNAc(b1-3)Gal(b1-4)GlcNAc(b1-3)Gal(b1-4)GlcNAc(b1-6)]Man(a1-6)[Gal(b1-4)GlcNAc(b1-3)Gal(b1-4)GlcNAc(b1-3)Gal(b1-4)GlcNAc(b1-3)Gal(b1-4)GlcNAc(b1-3)Gal(b1-4)GlcNAc(b1-2)Man(a1-3)]Man(b1-4)GlcNAc(b1-4)[Fuc(a1-6)]GlcNAc
# Procedure, shortened: as §1
binder,measurement,setting,value
rCnSL-proA (Clitocybe nebularis) (protein) AAFFSLVVLLALLPFGIHASALPSTELTPRVNPNLPGPNDVFVGFRGTNNIVGAIYEKDGIKDTPLNNGADAEMGPGSYITDGLFTARIFASGSAGNNPGTTATVCKIYASGVQWRGAPKGYIPVAYFGNGPTAEQRRQTYLRTLGLPGTAIRFGNLNTNPGQGPTAPRQMVVPPGPLRSLLKASCFPAADTRLPQTLHYFEKRVDWNIITAADSQTWGH,glycan array binding signal (z-score),[1],-0.318
same,glycan array binding signal (z-score),[2],-0.622
same,glycan array binding signal (z-score),[3],6
same,glycan array binding signal (z-score),[4],-0.573
same,glycan array binding signal (z-score),[5],-0.272
same,glycan array binding signal (z-score),[6],-0.085
same,glycan array binding signal (z-score),[7],-0.281
same,glycan array binding signal (z-score),[8],-0.278
same,glycan array binding signal (z-score),[9],0.128
same,glycan array binding signal (z-score),[10],0.497
same,glycan array binding signal (z-score),[11],-0.387
same,glycan array binding signal (z-score),[12],-0.723
same,glycan array binding signal (z-score),[13],0.153
same,glycan array binding signal (z-score),[14],0.115
same,glycan array binding signal (z-score),[15],-0.161
same,glycan array binding signal (z-score),[16],3.75
same,glycan array binding signal (z-score),[17],-0.307
same,glycan array binding signal (z-score),[18],-0.329
same,glycan array binding signal (z-score),[19],0.293
same,glycan array binding signal (z-score),[20],-0.459
same,glycan array binding signal (z-score),[21],3.94
same,glycan array binding signal (z-score),[22],0.465
same,glycan array binding signal (z-score),[23],5.99
same,glycan array binding signal (z-score),[24],4.45
same,glycan array binding signal (z-score),[25],4.11
same,glycan array binding signal (z-score),[26],4.64
same,glycan array binding signal (z-score),[27],3.94
